In ChEMBL document CHEMBL3988442, “University of Dundee, Small-Polar-MMV Screening Library” (2021):
For some of these results: Potency and affinity values are given separately.

Experiments:
Parameters in all cases: scale not given: direction of the effect not stated beside the values
[1] = target: Protein translocase subunit SecA (Escherichia coli (strain K12)) (UniProt P10408); assay: Assay to Identify E. coli SecA ATPase Inhibitors; format: functional; details: 30 µM
[2] = target: T1, Ubiquitin-activating enzyme e1, putative (Leishmania donovani (strain BPK282A1)) (UniProt E9BSI1); assay: Leishmania donovani Ubiquitin Activating Enzyme (LdE1); format: functional; details: 30 µM
T1 sequence (whole entry): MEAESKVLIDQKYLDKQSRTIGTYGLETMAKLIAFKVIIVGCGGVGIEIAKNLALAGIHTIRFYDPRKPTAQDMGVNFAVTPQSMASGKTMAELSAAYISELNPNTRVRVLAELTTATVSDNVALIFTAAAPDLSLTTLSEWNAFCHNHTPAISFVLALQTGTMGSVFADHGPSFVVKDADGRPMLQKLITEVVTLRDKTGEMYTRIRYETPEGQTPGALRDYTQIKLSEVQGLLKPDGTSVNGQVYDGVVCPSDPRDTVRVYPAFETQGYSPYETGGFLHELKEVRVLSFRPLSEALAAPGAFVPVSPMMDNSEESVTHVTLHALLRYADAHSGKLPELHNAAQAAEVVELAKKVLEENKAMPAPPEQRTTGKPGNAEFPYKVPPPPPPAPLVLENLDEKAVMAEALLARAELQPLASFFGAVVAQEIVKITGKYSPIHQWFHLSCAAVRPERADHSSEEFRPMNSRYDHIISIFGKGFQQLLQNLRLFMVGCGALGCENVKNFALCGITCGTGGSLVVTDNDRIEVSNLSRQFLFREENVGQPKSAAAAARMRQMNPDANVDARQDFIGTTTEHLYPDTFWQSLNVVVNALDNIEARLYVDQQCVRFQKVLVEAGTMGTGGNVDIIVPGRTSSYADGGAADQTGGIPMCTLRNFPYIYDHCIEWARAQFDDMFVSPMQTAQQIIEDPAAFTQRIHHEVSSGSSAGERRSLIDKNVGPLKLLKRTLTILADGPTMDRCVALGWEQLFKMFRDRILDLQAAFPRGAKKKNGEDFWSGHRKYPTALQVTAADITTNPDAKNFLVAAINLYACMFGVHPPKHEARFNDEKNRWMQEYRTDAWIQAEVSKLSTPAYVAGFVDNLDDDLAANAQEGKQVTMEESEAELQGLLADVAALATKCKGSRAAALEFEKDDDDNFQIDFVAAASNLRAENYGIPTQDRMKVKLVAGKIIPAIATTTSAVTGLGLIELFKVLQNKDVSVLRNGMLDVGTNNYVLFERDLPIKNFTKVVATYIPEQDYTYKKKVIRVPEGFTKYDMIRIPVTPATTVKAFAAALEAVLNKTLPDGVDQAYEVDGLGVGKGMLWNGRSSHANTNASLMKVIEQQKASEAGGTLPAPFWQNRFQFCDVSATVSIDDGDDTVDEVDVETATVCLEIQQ

[3] = target: AMP-activated protein kinase, AMPK (Homo sapiens) (UniProt P54646+O43741+P54619+Q9UGJ0+Q9Y478+Q13131+Q9UGI9); assay: AMP-dependent Kinase enzyme assay. An in vitro enzyme assay that detects ADP turnover that is directly proportional to AMPK activity. This uses naive AMPK that is activated during the assay with MK-8722; format: functional; details: 30 µM
[4] = target: Sialic acid-binding Ig-like lectin 9 (Homo sapiens) (UniProt Q9Y336); assay: Hs-Siglec9 ALPHAscreen SOP 20170721; details: 10 µM
Trypanosoma cruzi = assay: Trypanosoma cruzi phosphomannomutase and mannose-1-phosphate guanylyltransferase assay; format: functional; details: 10 µM
[5] = target: T2, Arginase-2, mitochondrial (Homo sapiens) (UniProt P78540); assay: in vitro enzyme assay to detect the production of urea directly proportional to the activity of Arginase II; format: functional; details: 33.3 µM; further: in the data most compounds retested in dose-response had high values
T2 sequence (whole entry): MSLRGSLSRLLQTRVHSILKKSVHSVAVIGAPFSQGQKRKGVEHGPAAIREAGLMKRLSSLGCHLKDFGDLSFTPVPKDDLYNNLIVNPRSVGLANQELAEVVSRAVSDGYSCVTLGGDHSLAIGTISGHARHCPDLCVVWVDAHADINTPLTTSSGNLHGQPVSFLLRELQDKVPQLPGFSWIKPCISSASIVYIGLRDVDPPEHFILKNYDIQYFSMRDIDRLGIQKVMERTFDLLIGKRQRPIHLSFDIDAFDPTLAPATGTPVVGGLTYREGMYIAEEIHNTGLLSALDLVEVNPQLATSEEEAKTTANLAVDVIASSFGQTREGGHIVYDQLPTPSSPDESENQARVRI

[6] = target: T3, Proteasome subunit beta (Trypanosoma cruzi) (UniProt O96673); assay: Trypanosoma cruzi proteasome chymotrypsin-like activity (TcProtChymo) assay.; further: in the data most compounds retested in dose-response had high values; format: functional; details: 9.37 µM
T3 sequence (whole entry): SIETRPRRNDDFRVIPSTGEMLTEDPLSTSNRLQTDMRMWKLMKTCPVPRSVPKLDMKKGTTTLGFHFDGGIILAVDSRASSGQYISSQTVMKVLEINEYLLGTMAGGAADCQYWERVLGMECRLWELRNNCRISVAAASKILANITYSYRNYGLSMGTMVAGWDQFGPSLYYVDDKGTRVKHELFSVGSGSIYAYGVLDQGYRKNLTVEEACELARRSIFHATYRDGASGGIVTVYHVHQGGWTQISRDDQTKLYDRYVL

Homo sapiens = species on record: Homo sapiens; assay: To identify inhibition of the IFN signalling (Jak-Stat) pathway via expression of an eGFP reporter gene under the control of an IFN-stimulated response element (ISRE) containing MxA promoter.; format: functional; details: 30 µM
[7] = target: T4, Tyrosyl-tRNA synthetase, putative (Trypanosoma cruzi (strain CL Brener)) (UniProt Q4DSP6); assay: Trypanosoma cruzi tyrosyl tRNA synthetase (TcYRS) _High Tyrosine SOP; format: functional; details: 30 µM; further: in the data most compounds retested in dose-response had high values
T4 sequence (whole entry): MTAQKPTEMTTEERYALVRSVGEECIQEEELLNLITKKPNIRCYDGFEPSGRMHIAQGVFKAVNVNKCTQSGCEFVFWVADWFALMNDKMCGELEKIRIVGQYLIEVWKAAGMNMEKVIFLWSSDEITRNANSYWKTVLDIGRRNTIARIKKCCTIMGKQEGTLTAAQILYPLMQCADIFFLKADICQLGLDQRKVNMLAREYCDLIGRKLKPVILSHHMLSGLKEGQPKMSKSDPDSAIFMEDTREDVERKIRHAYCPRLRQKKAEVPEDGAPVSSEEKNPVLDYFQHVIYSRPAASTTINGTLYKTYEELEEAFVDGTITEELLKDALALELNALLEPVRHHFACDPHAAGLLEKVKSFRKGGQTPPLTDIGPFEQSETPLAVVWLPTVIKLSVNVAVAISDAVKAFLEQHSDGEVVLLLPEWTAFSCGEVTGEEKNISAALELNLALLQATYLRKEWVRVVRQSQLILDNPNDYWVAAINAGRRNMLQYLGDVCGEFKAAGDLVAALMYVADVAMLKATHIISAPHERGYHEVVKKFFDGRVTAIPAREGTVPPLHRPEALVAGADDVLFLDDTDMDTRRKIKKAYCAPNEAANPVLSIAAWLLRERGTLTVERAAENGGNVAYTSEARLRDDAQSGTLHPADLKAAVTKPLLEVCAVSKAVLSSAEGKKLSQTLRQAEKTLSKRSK

[8] = target: T4, Tyrosyl-tRNA synthetase, putative (Trypanosoma cruzi (strain CL Brener)); assay: Trypanosoma cruzi tyrosyl tRNA synthetase (TcYRS) SOP; format: functional; details: 30 µM
[9] = target: Chromo domain-containing protein 1 (Saccharomyces cerevisiae (strain ATCC 204508 / S288c) (Baker's yeast)) (UniProt P32657); assay: ScCHD-1 Enzyme Inhibition Assay; format: functional; details: 30 µM; further: in the data most compounds retested in dose-response had high values
Sequence of Chromo domain-containing protein 1 (Saccharomyces cerevisiae (strain ATCC 204508 / S288c) (Baker's yeast)) (P32657 whole entry, the tested form may be a part): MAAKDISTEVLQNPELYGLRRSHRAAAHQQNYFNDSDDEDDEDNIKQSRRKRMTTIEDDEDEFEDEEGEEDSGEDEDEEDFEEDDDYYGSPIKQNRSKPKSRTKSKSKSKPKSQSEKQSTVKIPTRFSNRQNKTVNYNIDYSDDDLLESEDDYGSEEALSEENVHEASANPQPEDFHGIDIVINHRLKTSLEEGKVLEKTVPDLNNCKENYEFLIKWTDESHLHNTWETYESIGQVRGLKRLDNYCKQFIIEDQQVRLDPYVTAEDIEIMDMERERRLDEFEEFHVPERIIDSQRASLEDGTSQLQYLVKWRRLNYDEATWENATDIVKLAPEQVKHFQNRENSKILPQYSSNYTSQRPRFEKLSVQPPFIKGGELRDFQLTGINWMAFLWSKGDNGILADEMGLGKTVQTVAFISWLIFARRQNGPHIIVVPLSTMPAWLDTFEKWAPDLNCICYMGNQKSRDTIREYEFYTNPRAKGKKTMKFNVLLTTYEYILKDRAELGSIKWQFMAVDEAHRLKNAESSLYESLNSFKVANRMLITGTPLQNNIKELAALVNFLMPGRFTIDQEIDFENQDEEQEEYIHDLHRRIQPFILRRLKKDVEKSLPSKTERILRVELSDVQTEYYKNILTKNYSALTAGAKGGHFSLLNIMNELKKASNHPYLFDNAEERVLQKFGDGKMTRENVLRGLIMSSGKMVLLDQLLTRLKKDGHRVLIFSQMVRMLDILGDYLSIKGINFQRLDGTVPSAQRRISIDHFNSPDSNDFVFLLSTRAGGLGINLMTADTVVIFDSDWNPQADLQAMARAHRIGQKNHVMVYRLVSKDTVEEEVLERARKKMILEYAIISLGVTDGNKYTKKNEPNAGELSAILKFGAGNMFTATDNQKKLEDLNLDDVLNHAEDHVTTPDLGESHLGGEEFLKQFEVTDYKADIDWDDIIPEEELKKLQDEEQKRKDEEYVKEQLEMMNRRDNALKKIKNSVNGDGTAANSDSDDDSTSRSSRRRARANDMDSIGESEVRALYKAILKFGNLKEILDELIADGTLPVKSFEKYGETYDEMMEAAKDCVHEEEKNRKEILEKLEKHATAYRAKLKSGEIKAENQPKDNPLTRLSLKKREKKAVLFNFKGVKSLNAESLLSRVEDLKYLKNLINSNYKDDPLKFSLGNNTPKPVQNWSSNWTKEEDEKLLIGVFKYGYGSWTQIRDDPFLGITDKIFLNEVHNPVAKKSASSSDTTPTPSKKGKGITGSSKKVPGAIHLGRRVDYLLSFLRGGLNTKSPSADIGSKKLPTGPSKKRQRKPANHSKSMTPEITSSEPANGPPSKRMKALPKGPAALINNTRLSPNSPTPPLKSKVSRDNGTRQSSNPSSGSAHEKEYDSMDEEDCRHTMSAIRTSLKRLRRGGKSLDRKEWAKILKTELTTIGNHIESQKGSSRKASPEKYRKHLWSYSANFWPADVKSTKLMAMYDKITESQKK

Sequence of Protein translocase subunit SecA (Escherichia coli (strain K12)) (P10408 whole entry): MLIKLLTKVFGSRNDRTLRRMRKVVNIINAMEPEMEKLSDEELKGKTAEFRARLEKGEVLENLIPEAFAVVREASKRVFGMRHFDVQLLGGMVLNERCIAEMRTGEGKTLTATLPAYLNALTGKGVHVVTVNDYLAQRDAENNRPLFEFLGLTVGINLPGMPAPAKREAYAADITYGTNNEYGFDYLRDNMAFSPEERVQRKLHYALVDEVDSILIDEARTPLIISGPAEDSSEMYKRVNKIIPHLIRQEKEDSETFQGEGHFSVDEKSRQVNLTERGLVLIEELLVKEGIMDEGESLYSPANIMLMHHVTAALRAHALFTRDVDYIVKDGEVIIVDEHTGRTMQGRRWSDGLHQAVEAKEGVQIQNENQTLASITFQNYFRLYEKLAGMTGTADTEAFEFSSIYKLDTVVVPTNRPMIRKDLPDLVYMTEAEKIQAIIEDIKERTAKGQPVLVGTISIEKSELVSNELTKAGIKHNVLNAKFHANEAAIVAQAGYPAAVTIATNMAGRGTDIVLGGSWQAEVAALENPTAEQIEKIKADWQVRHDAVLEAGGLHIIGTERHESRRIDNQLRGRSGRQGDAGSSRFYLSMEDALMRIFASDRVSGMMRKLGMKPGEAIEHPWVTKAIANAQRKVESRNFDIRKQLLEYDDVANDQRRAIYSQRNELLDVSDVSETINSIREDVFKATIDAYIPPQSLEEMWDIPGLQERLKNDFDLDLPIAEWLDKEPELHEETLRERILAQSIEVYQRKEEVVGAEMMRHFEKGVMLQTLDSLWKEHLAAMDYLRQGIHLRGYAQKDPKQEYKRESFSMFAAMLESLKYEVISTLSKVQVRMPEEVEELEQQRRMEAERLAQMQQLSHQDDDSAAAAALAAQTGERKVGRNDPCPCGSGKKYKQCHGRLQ
Sequence of Sialic acid-binding Ig-like lectin 9 (Homo sapiens) (Q9Y336 whole entry): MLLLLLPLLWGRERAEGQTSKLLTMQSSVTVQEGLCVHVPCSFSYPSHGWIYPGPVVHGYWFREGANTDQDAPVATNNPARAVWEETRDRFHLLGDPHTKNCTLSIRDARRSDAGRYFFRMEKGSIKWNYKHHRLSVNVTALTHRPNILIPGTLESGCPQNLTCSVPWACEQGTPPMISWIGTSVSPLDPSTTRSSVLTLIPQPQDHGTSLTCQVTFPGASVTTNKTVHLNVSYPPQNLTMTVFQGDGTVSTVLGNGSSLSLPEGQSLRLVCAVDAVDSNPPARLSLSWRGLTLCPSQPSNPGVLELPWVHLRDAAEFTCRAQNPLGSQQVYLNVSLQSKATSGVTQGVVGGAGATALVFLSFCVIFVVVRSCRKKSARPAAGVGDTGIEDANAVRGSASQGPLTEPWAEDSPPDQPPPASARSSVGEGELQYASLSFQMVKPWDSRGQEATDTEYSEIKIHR

SMILES | Percent Effect [1] [%] | Percent Effect [2] [%] | Percent Effect [3] [%] | Percent Effect [4] [%] | Percent Effect (Trypanosoma cruzi) [%] | Percent Effect [5] [%] | Percent Effect [6] [%] | Percent Effect (Homo sapiens) [%] | Percent Effect [7] [%] | Percent Effect [8] [%] | Percent Effect [9] [%]
O=C(C1=CCCC1)N1CCO[C@H]2[C@@H](OCC3CC3)CC[C@@H]21 | -3.62 | 18.7 | -4.28 | -6.26 | 2.51 | -51.1 | 18.3 | -0.0365 | 5.21 | 22.5 | -7.27
O=C(c1cnco1)N1CCCC(Cc2cccc3ncccc23)C1 (stereo unspecified) | -1.91 | -4.05 | 15.2 | -0.964 | 7.51 | 0.696 | 8.42 | 17.8 | 1.07 | 9.09 | -18.8
Cc1ccc(CN2CCC[C@]3(C(=O)O)CN(c4ncccn4)C[C@@H]3C2)o1 | -3.35 | 5.33 | -3.88 | 3.31 | 0.579 | -39.6 | 3.59 | -0.723 | 5.21 | -15 | -7.67
Cc1ncc(CN(C)C2CCCN(Cc3noc(C4CC4)n3)C2)s1 (stereo unspecified) | -3.21 | 5.26 | -3.55 | 4.27 | 7.52 | -0.766 | 8.02 | 14.3 | 2.45 | 12.2 | -9.03
N#Cc1cn(CC(=O)NC2CC2)c2ccc(Br)cc2c1=O | -3.54 | -2.67 | -3.82 | -2.14 | -1.27 | 2.6 | 14.7 | -0.582 | 0.546 | -3.7 | 74.8
CS(=O)(=O)CC(=O)N1C[C@H]2CCC[C@@]2(COCc2ccccn2)C1 | -1.45 | 2.7 | -3.2 | 0.525 | -0.88 | 11.2 | 26 | -5.57 | 0 | 17.9 | 0.642
Cc1ccc(NC2CCN(C(=O)CC3CCCO3)CC2)nn1 (stereo unspecified) | -3.13 | -5.41 | -10.4 | 8.84 | -2.17 | 2 | 1.8 | 5.87 | 1.48 | -8.64 | 0.857
CCC(C)(C)NC(=O)CN(C)C(c1cccc(F)c1)c1ccccn1 (stereo unspecified) | 0.66 | 2.6 | 9.59 | 15.1 | -3.56 | 3.56 | 0.845 | 36.6 | 5.83 | 7.32 | -2.33
Cc1nccn1CCCC(=O)N1CCC(Nc2cccnn2)CC1 | -3.42 | 5.41 | -7.19 | 11.7 | 4.43 | -1.6 | 3.06 | 1.39 | 2.46 | 16.1 | -8.26
COC(CNC(=O)N1CCC(n2cncn2)CC1)c1ccccc1 (stereo unspecified) | -0.684 | -3.8 | 13.4 | 3.12 | -1.13 | 1.94 | 0.686 | 0.165 | 2.08 | 2.53 | -14.3
O=C(NCCNc1cnccn1)C1CCN(C(=O)N2CCCC2)CC1 | -3.3 | 19 | -1.9 | -1.57 | -2.36 | -5.81 | 15.6 | 8.62 | -3.12 | 17.7 | -23.5
